One assay concerns CRL-7250. Briefly: Cytotoxic Profiling of Annotated Libraries Using Quantitative High-Throughput Screening (AID 1296008). For max response: % is set by controls: 0 for no effect and ±100 for the full control effect. Particulars: Five cell lines viability, CellTiter-Glo ATP luminescence, 48-72 h; hits give low values. In a few lines: (§1)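 Cells exposed to compounds for 48 or 72 hr at 37 degrees Celsius. Viability read as ATP-coupled luminescence with CellTiter-Glo after 10 min at room temperature.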
(In general: Cellular ATP, detected with luciferase, serves as a proxy for viable cell number.)

Another assay relates to HEK293. Described as above. Particulars: Five cell lines viability, CellTiter-Glo ATP luminescence, 48-72 h; hits give low values. The method, boiled down:
as §1

Another assay deals with HaCat. The assay is described as above. Particulars: Five cell lines viability, CellTiter-Glo ATP luminescence, 48-72 h; hits give low values. In a few lines:
as §1

The subject of another assay is KB-3-1. The assay is described as above. Particulars: Five cell lines viability, CellTiter-Glo ATP luminescence, 48-72 h, hits give low values. In a few lines:
as §1

Assay [1] deals with NIH3T3. The description is as above. The following applies: Five cell lines viability, CellTiter-Glo ATP luminescence, 48-72 h; hits give low values. In a few lines: as §1
A further assay deals with MCC-13. Briefly: qHTS assay to identify novel small-molecules to repurpose for Merkel cell carcinoma treatment (AID 1296009). For activity change, negative = cytotoxicity: % is set by controls: 0 for no effect and ±100 for the full control effect. Particulars: MCC and control cell lines, CellTiter-Glo viability, 72 h; series mostly up to 46 µM. The method, boiled down:
(§2)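 CellTiter-Glo luminescence after 72 hr compound exposure at 37 degree celsius gave cell viability. Libraries NPC and MIPE were run as 8- and 11-point dose responses; RLUs normalized to DMSO (negative) and no-cell (cytotoxicity) controls.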
In general terms: In qHTS, concentration-response curves come from the screen itself.

A further assay relates to MCC-26. Described as above. Particulars: MCC and control cell lines, CellTiter-Glo viability, 72 h; series mostly up to 46 µM. The method, boiled down:
as §2

Another assay concerns MKL-1. The description is as above. The following applies: MCC and control cell lines, CellTiter-Glo viability, 72 h; series mostly up to 46 µM. In a few lines:
as §2

A further assay has as its system MKL-2. The assay is described as above. Particulars: MCC and control cell lines, CellTiter-Glo viability, 72 h; series mostly up to 46 µM. The method, boiled down:
as §2

Assay [2] deals with NIH3T3. Described as above. The following applies: MCC and control cell lines, CellTiter-Glo viability, 72 h; at 44.8 µM (top of the series) unless noted. The method, boiled down: as §2
For the next assay, the system named is UISO. The assay is described as above. Particulars: MCC and control cell lines, CellTiter-Glo viability, 72 h; series mostly up to 46 µM. In a few lines:
as §2

Another assay concerns PC26. Briefly: qHTS profiling for inhibitors of Plasmodium falciparum proliferation (AID 504749). Note: potency is the fitted concentration of half-maximal effect. Particulars: P. falciparum in erythrocytes, SYBR Green DNA, 72 h; series mostly up to 28.7 µM. In a few lines:
(§3)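 SYBR Green fluorescence (ex 485 nm, em 535 nm) reports parasite DNA after 72 h compound exposure of infected red cells at 0.3% parasitemia, 2.5% hematocrit; signal normalized to 0.29 uM artemisinin and vehicle wells.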

Another assay has as its system PC49. Described as above. The following applies: P. falciparum in erythrocytes, SYBR Green DNA, 72 h; series mostly up to 28.7 µM. In a few lines:
as §3

The next assay has as its system SC27B. The description is as above. Particulars: P. falciparum in erythrocytes, SYBR Green DNA, 72 h; series mostly up to 28.7 µM. The method, boiled down:
as §3

For another assay, the system named is TAB109. The description is as above. Particulars: P. falciparum in erythrocytes, SYBR Green DNA, 72 h; series mostly up to 28.7 µM. In a few lines: as §3
A further assay deals with TAB113. Described as above. Particulars: P. falciparum in erythrocytes, SYBR Green DNA, 72 h; series mostly up to 28.7 µM. In a few lines: as §3
Another assay deals with TAB165. Described as above. The following applies: P. falciparum in erythrocytes, SYBR Green DNA, 72 h; series mostly up to 28.7 µM. The method, boiled down:
as §3

The test system of the next assay is HEK293T. Briefly: qHTS assay to identify novel small-molecules to repurpose for Merkel cell carcinoma treatment (AID 1296009). For activity change, negative = cytotoxicity: % is set by controls: 0 for no effect and ±100 for the full control effect. The following applies: MCC and control cell lines, CellTiter-Glo viability, 72 h; at 44.8 µM (top of the series) unless noted. The method, boiled down:
as §2

The test system of a further assay is W2. Briefly: qHTS profiling for inhibitors of Plasmodium falciparum proliferation (AID 504749). Note: potency is the fitted concentration of half-maximal effect. The following applies: P. falciparum in erythrocytes, SYBR Green DNA, 72 h; series mostly up to 28.7 µM. The method, boiled down: as §3

Inconclusive results are not listed. A number with no mark means an inactive call. Active and inactive are the calls of the source. Calls come from the whole dose curve; as a rule, active = well fitted inhibition curve with a large enough effect; inconclusive = small, poorly fitted or top-dose-only effect; inactive = flat fitted curve, though single readings scatter.
Note: nearly all actives have a fitted effect of over 60% in size.

As to `O=C(O)[C@@H]1[C@H]2C[C@H]3c4[nH]c5ccccc5c4CCN3C[C@@H]2CC[C@@H]1O`, the max response in the assay on CRL-7250 is -7.72%; in the assay on HEK293 it was -7.97%; in the assay on HaCat, 4.24%; with KB-3-1, 7.03%. Also, the molecule was called inactive in the assay with NIH3T3 [1], in the assay on MCC-13, with MCC-26, in the assay on MKL-1, in the assay on MKL-2 and in the assay on NIH3T3 [2]. Also, the result in the assay on UISO was inactive.

For `COc1cc(C(=O)NCCCCCC(=O)O)cc(OC)c1OC`, the Potency result with PC26, in the assay with PC49, with SC27B, in the assay with TAB109, in the assay with TAB113 and in the assay on TAB165 was “inactive” in each case. The max response is -1.11% with CRL-7250, 4.84% with HaCat, 1.07% in the assay on KB-3-1 and 3.71% in the assay on NIH3T3 [1]. Also, the result in the assay on HEK293, in the assay with HEK293T, with MCC-13, with MCC-26, in the assay with MKL-1 and with MKL-2 was inactive. In the assay with UISO, the call was inactive.

`CCCCCCCCCCCCCCCCC(C(=O)O)C(O)(CC(=O)O)C(=O)O` (stereo not given): the Potency result in the assay on PC26, in the assay on PC49, with SC27B, with TAB109, in the assay on TAB113 and in the assay on TAB165 was “inactive” throughout. Moreover, the outcome in the assay on CRL-7250, in the assay with HEK293, in the assay on HEK293T, in the assay with MCC-13, in the assay on MCC-26 and in the assay with MKL-1 was inactive. Further, the outcome with MKL-2 and in the assay with UISO was inactive. Moreover, the max response with HaCat is 2.76%; in the assay with KB-3-1, 6.88%; in the assay with NIH3T3 [1], 0.574%.

`CCCCCCCCCCOc1cc2c(=O)c(C(=O)OCC)c[nH]c2cc1OCC`: the Potency was 7.9 nM (active) in the assay on PC49; 2.5 nM (active) in the assay on SC27B; 2.5 nM (active) with TAB109; 2.8 nM (active) in the assay on TAB113; 1.3 nM (active) with TAB165; 1.7 nM (active) with W2. Besides, the outcome with CRL-7250 and in the assay with HEK293 was inactive. Moreover, the figures for the max response in the assay on HaCat, in the assay on KB-3-1 and in the assay on NIH3T3 [1] were -5.57%, 7.91% and -1.43%, respectively. Further, in the assay with HEK293T, the outcome was “inactive [at 4.96 µM]”. Besides, the activity change, negative = cytotoxicity was 9.19% [at 4.84 µM] in the assay on MCC-13; -1.97% [at 4.84 µM] in the assay with MCC-26; -4.83% [at 4.84 µM] with MKL-1; 10.7% [at 4.84 µM] in the assay with MKL-2; 13.6% [at 4.84 µM] with UISO.

In the case of `CN[C@@H]1[C@H](O)[C@H](NC)[C@H]2O[C@@]3(O)C(=O)C[C@@H](C)O[C@H]3O[C@@H]2[C@H]1O`, the max response was -3.95% in the assay with CRL-7250; 1.03% in the assay on HEK293; 0.231% in the assay with HaCat; 16.3% in the assay with KB-3-1; 2.69% in the assay on NIH3T3 [1]. Further, the outcome in the assay on MCC-13, in the assay on MCC-26, in the assay on MKL-1, with MKL-2 and with UISO was inactive.

For `CC(=O)N(CC(O)CN(C(C)=O)c1c(I)c(C(=O)NCC(O)CO)c(I)c(C(=O)NCC(O)CO)c1I)c1c(I)c(C(=O)NCC(O)CO)c(I)c(C(=O)NCC(O)CO)c1I` (stereo not given), the max response with CRL-7250 is -0.159%; in the assay with HEK293, -0.57%; in the assay with HaCat it was -14.3%; in the assay with KB-3-1, 0.0705%. Further, the outcome in the assay with NIH3T3 [1], in the assay with MCC-13, with MKL-1, in the assay on MKL-2, in the assay with NIH3T3 [2] and in the assay on UISO was inactive.

For `NS(=O)(=O)c1cc2c(cc1C(F)(F)F)NCNS2(=O)=O`, the Potency entry in the assay with PC26, in the assay on PC49, in the assay with SC27B, in the assay with TAB109, with TAB113 and in the assay with TAB165 was “inactive” throughout. Besides, the Potency result in the assay on W2 was “inactive”. In addition, the max response is -22.8% with CRL-7250; -7.43% in the assay with HEK293; 2.79% in the assay with HaCat; -0.385% in the assay with KB-3-1; -4.18% in the assay on NIH3T3 [1]. Moreover, the call in the assay with MCC-13, with MCC-26, in the assay with MKL-1, with MKL-2 and in the assay with UISO was inactive.

Regarding `Cc1c(I)c(=O)n(-c2ccccc2)n1C`, the Potency entry in the assay on PC26, with PC49, in the assay on SC27B, in the assay with TAB109, in the assay on TAB113 and with TAB165 was “inactive” in each case. Further, the Potency result with W2 was “inactive”. The max response with CRL-7250 was 1.27%; in the assay on HEK293, -2.1%; with HaCat it was -20.9%; in the assay with KB-3-1, 2.22%. For the same molecule, the molecule was classed as inactive in the assay with NIH3T3 [1], with MCC-13, with MKL-1, with MKL-2, in the assay on NIH3T3 [2] and in the assay with UISO.

For `NC(=O)NS(=O)(=O)c1ccc(N)cc1`, the Potency entry in the assay on PC26, in the assay on PC49, in the assay with SC27B, in the assay with TAB109, in the assay on TAB113 and in the assay with TAB165 was “inactive” in each case. Besides, the Potency entry in the assay on W2 was “inactive”. For the same molecule, the max response is -2.79% in the assay on CRL-7250, -4.98% in the assay with HEK293, 2.87% with HaCat and 0.448% in the assay on KB-3-1. Also, the result in the assay on NIH3T3 [1], in the assay on MCC-13, in the assay with MKL-1, in the assay on MKL-2, with NIH3T3 [2] and in the assay with UISO was inactive.

For the molecule `CCN(CC)CCOC(=O)C(c1ccccc1)c1ccccc1`, the Potency entry in the assay on PC26, in the assay with PC49, with SC27B, in the assay on TAB109, in the assay with TAB113 and with TAB165 was “inactive” throughout. In addition, the Potency in the assay on W2 was 7570 nM (active). In addition, the max response with CRL-7250 is 4.76%; with HEK293 it was -4.53%; in the assay with HaCat, -2.12%; in the assay with KB-3-1 it was 0.686%; in the assay with NIH3T3 [1] it was -4.35%. For the same molecule, the molecule was classed as inactive in the assay on MCC-13, in the assay on MCC-26, with MKL-1, in the assay with MKL-2 and with UISO.
